In PubChem BioAssay (EPA / NIEHS) one finds outcome and AC50 data, which are given here for five molecules.

As a reminder, the AC50 is the concentration at which the activity in the assay is half-maximal.

Records with an inconclusive call do not appear. Active and inactive are the calls of the source. How the source made its calls, unless noted: active means hit-call score of the fitted dose curve at least 0.9, where 1 is the maximum; inactive means score below 0.9.

The nature of assay [1]: ACEA_ER_80hr: ACEA Biosciences xCELLigence Real-Time Cell Analysis on Estrogen Receptor Agonism for Proliferation (AID 2282667; active means hit-call score of the fitted dose curve at least 0.9, where 1 is the maximum). The settings on record: T47D proliferation, impedance (xCELLigence), 80 h. The essentials:
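T47D human breast cells were seeded on electrode plates, monitored overnight, then exposed continuously to compounds in eight-point 1:4 dilutions from 100 uM (max 0.5% DMSO). Impedance-based growth was read at 80 h, fitted upward relative to DMSO.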

The nature of assay [2]: ATG_CRE_CIS: Attagene CIS-FACTORIAL HepG2 Assay for human cAMP Responsive Element (CRE) binding protein 3 (AID 2282926). The settings on record: HepG2 CRE cis-reporter, Attagene multiplexed mRNA; actives raise or lower the signal. Summed up: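 Capillary electrophoresis of 6-FAM-labelled, HpaI-digested PCR products quantified reporter transcripts. These came from HepG2 transiently transfected with cis-element reporters and exposed to test chemicals for 24 hours, with DMSO defining baseline activity.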

Assay [3] deals with CCAAT/enhancer-binding protein beta (Homo sapiens) (UniProt P17676). Kind of assay: ATG_C_EBP_CIS: Attagene CIS-FACTORIAL HepG2 Assay for human CCAAT/Enhancer Binding Protein (C/EBP) beta (AID 2282927). The settings on record: HepG2 Attagene cis-factorial transcription factor reporter; actives raise or lower the signal. Summed up:
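Transiently transfected HepG2 (MRTU library, endogenous TF-driven promoters); 24 h dosing; total RNA → oligo(dT) RT → PCR → 6-FAM primer extension → HpaI digest → CE; fit bidirectionally vs DMSO.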

Assay [4] is described as follows: ATG_CMV_CIS: Attagene CIS-FACTORIAL HepG2 Assay for human CMV (Internal Marker) (AID 2282928).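 Further: endpoint acts as a background internal control marker rather than a target.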 The settings on record: HepG2 CMV promoter reporter, transcription factor profiling; actives raise or lower the signal. Summed up: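 Fluorescence intensity of RT-PCR-derived reporter fragments, resolved by capillary electrophoresis, gives the signal. HepG2 liver cells bearing transfected cis-element reporters were treated 24 h; activity in either direction was fit relative to DMSO-treated controls.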

Assay [5] in a line: ATG_DR4_LXR_CIS: Attagene CIS-FACTORIAL HepG2 Assay for human Liver X Receptor (LXR), DR4 submotif (AID 2282929). The settings on record: HepG2 Attagene DR4 cis-reporter, mRNA transcription; actives raise or lower the signal. The essentials: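 Endogenous factor activity at a DR4 cis-element is read as reporter mRNA in transiently transfected HepG2 cells. Exposure lasts 24 h; transcripts are amplified, fluorescently labelled and sized by capillary electrophoresis, with DMSO as baseline.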

The target in assay [6] is Aryl hydrocarbon receptor (Homo sapiens) (UniProt P35869). The experiment in a line: ATG_Ahr_CIS: Attagene CIS-FACTORIAL HepG2 Assay for human Aryl Hydrocarbon Receptor (Ahr) (AID 2282930). The settings on record: HepG2 AhR cis-factorial reporter transcription; actives raise or lower the signal. The essentials: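 Read-out: reporter mRNA quantified by RT-PCR with fluorescent primer extension and capillary electrophoresis. Human HepG2 liver cells carried transfected cis-promoter reporter units and were exposed to chemical for 24 h; gain or loss fitted relative to DMSO.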

Assay [7] in a line: ATG_AP_1_CIS: Attagene CIS-FACTORIAL HepG2 Assay for human Activator Protein 1 (AP-1) (AID 2282931). The settings on record: HepG2 Attagene cis-factorial AP-1 reporter mRNA; actives raise or lower the signal. Summed up:
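Fluorescence of labelled PCR fragments separated by capillary electrophoresis gives reporter mRNA levels. HepG2 with transfected cis-regulated reporter units, 24 h exposure; DMSO serves as baseline for bidirectional curve fits.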

The nature of assay [8]: ATG_AP_2_CIS: Attagene CIS-FACTORIAL HepG2 Assay for human Activator Protein 2 (AP-2) (AID 2282932). To be noted: HepG2 AP-2 cis-reporter, Attagene transcription factor profiling; actives raise or lower the signal. The essentials: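 Liver-derived HepG2 line, cis-reporter system measuring endogenous factors; 24 h dosing; reporter mRNA detected by fluorescent RT-PCR and capillary electrophoresis.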

The nature of assay [9]: ATG_BRE_CIS: Attagene CIS-FACTORIAL HepG2 Assay for human Bone Morphogenetic Protein (BMP) Response Element (BRE) (AID 2282933). The settings on record: HepG2 BMP response element reporter, Attagene transcription factor profiling; actives raise or lower the signal. Summed up: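 A HepG2 multiplex reporter system measured inducible reporter mRNA 24 h post-dosing. Detection: RT-PCR, 6-FAM primer extension, HpaI digestion, capillary electrophoresis. Activity fitted bidirectionally relative to DMSO.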

Assay [10] has as its target Retinoic acid receptor alpha (Homo sapiens) (UniProt P10276). Kind of assay: ATG_DR5_RAR_CIS: Attagene CIS-FACTORIAL HepG2 Assay for human Retinoic Acid Receptor Alpha (RARE), DR5 submotif (AID 2282934). To be noted: HepG2 Attagene cis-factorial RARE DR5 reporter, mRNA; actives raise or lower the signal. The essentials:
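Read-out: DR5-driven reporter transcript measured by RT-PCR, 6-FAM primer extension, HpaI digest and capillary electrophoresis. Human HepG2 liver cells carry transiently transfected cis-element reporter constructs; dosing lasts 24 h. Gain or loss of signal fitted against DMSO baseline.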

Assay [11] concerns the target Transcription factor E2F1 (Homo sapiens) (UniProt Q01094). Kind of assay: ATG_E2F_CIS: Attagene CIS-FACTORIAL HepG2 Assay for human E2F Transcription Factor 1 (AID 2282935). The settings on record: HepG2 Attagene cis-reporter, E2F reporter RNA transcripts; actives raise or lower the signal. Summed up: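 Liver-derived HepG2 cells expressing transfected promoter-driven reporter units received test chemical for 24 hours. Signal gains or losses were fitted bidirectionally against DMSO.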

A short description of assay [12]: ATG_E_Box_CIS: Attagene CIS-FACTORIAL HepG2 Assay for human Enhancer Box (E-box) (AID 2282936). To be noted: HepG2 E-box cis-reporter transcription, actives raise or lower the signal. The essentials:
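In this cell-based setup, HepG2 cells bearing transfected promoter-driven reporter units were exposed to chemicals for 24 h; reporter transcripts were amplified, 6-FAM-labelled, cut with HpaI and sized by capillary electrophoresis.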

Assay [13] in a line: ATG_M_61_CIS: Attagene CIS-FACTORIAL HepG2 Assay for M61 Transcription Factor (Internal Marker) (AID 2282937). To be noted: HepG2 Attagene CIS-FACTORIAL M61 internal marker reporter; actives raise or lower the signal. Summed up:
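This endpoint serves as an internal background control within a multiplexed HepG2 cis-reporter panel. Cells are exposed for 24 h; reporter mRNA is amplified, fluorescently labelled and sized by capillary electrophoresis, with DMSO as negative control.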

A short description of assay [14]: ATG_EGR_CIS: Attagene CIS-FACTORIAL HepG2 Assay for human Early Growth Response 1 (EGR1) (AID 2282938). To be noted: HepG2 Attagene CIS-FACTORIAL EGR reporter mRNA; actives raise or lower the signal. The essentials:
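HepG2, transient MRTU transfection (cis promoters), 24 h compound. RNA → RT (oligo-dT) → PCR → 6-FAM labelling → HpaI cut → CE fluorescence. Bidirectional fit, DMSO baseline.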

The nature of assay [15]: ATG_ERE_CIS: Attagene CIS-FACTORIAL HepG2 Assay for Estrogen Response Element (ERE) (AID 2282940). The settings on record: HepG2 ERE cis-reporter, Attagene RNA transcript; actives raise or lower the signal. Summed up:
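Human liver cells (HepG2) bearing transiently transfected, promoter-regulated reporter units were exposed 24 h. Reporter mRNA induction was detected by capillary electrophoresis of labelled RT-PCR products and fitted bidirectionally to DMSO.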

Assay [16] in a line: ATG_Ets_CIS: Attagene CIS-FACTORIAL HepG2 Assay for human Erythroblast Transformation Specific (ETS) (AID 2282941). The settings on record: HepG2 ETS cis-reporter transcription, actives raise or lower the signal. The essentials: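 Multiplexed reporter transcript profiling: HepG2, 24 h treatment, total RNA to cDNA, PCR, 6-FAM labelling, HpaI cut, capillary electrophoresis. Gain- or loss-of-signal fitted against DMSO.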

Assay [17] concerns the target Hepatocyte nuclear factor 3-beta (Homo sapiens) (UniProt Q9Y261). Kind of assay: ATG_FoxA2_CIS: Attagene CIS-FACTORIAL HepG2 Assay for human Forkhead box A2 (FOXA2) (AID 2282942). The settings on record: HepG2 cis-reporter transcription factor activity, 24 h; actives raise or lower the signal. Summed up: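 Cells: HepG2, transient multiplex reporter transfection. Exposure 24 h. Detection: reporter-specific RT-PCR, fluorescent labelling, restriction digest, capillary electrophoresis. Analysis: bidirectional curve fit, DMSO as negative control.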

Assay [18] is described as follows: ATG_FoxO_CIS: Attagene CIS-FACTORIAL HepG2 Assay for human Forkhead box O (FoxO) (AID 2282943). The settings on record: HepG2 Attagene cis-reporter, FoxO element, mRNA; actives raise or lower the signal. The essentials: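 Read-out: fluorescence of 6-FAM-labelled reporter cDNA fragments resolved by capillary electrophoresis. Transiently transfected HepG2 cells were dosed for 24 h; activity fitted in both directions relative to DMSO controls.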

Assay [19] in a line: ATG_GATA_CIS: Attagene CIS-FACTORIAL HepG2 Assay for human GATA Binding Protein (AID 2282944). The settings on record: HepG2 GATA cis-element reporter, Attagene multiplex mRNA; actives raise or lower the signal. The essentials:
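Transfected cis-reporter HepG2 cells were treated with chemicals for 24 hours. Total RNA was then converted to cDNA, amplified with reporter-specific primers and analysed by fluorescent capillary electrophoresis, using DMSO-treated wells as baseline.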

Chain of Retinoic acid receptor alpha (Homo sapiens) (P10276 whole entry, looked up): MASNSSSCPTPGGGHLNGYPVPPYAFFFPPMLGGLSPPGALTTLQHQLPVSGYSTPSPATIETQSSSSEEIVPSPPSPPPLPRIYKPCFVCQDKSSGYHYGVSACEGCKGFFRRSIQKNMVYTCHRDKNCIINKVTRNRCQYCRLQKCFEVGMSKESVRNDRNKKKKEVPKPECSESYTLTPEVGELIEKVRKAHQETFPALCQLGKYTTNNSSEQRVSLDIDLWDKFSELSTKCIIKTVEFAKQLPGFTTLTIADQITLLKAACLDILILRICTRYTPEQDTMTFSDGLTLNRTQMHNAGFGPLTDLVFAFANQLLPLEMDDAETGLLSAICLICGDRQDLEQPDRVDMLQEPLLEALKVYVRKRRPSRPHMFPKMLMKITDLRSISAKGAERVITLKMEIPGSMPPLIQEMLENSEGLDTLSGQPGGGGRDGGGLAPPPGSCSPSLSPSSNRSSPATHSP
Chain of Aryl hydrocarbon receptor (Homo sapiens) (P35869 whole entry, looked up): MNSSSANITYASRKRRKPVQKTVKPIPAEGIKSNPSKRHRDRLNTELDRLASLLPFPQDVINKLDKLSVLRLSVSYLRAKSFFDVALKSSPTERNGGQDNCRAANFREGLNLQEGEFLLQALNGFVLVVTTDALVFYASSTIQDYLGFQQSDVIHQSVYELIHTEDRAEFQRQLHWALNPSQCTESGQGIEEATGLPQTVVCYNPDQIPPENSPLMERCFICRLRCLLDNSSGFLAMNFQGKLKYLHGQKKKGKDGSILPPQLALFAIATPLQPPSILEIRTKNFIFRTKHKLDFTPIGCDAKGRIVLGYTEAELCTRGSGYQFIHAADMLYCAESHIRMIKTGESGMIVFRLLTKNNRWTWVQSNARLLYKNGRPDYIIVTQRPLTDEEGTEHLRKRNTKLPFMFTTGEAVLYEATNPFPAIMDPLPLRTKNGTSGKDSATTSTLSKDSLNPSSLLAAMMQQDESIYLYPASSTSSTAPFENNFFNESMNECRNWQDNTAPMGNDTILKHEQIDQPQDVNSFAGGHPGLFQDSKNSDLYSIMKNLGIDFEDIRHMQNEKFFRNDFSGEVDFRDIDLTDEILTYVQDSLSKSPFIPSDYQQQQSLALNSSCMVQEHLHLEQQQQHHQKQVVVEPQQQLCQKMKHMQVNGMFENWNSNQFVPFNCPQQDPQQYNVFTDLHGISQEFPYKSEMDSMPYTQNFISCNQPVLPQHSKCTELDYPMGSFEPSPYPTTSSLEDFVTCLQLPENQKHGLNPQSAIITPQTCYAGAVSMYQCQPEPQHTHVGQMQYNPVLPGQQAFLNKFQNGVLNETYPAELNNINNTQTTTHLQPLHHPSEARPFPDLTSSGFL
Chain of CCAAT/enhancer-binding protein beta (Homo sapiens) (P17676 whole entry, looked up): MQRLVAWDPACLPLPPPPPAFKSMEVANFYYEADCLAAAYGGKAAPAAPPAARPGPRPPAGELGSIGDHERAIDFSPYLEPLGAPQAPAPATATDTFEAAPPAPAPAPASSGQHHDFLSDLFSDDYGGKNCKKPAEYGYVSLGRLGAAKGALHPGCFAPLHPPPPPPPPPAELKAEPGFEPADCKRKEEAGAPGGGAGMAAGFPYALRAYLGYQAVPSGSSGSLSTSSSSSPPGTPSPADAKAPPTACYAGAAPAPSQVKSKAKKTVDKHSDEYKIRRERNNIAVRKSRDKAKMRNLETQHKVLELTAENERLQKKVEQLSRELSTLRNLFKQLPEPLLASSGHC
Chain of Transcription factor E2F1 (Homo sapiens) (Q01094 whole entry, looked up): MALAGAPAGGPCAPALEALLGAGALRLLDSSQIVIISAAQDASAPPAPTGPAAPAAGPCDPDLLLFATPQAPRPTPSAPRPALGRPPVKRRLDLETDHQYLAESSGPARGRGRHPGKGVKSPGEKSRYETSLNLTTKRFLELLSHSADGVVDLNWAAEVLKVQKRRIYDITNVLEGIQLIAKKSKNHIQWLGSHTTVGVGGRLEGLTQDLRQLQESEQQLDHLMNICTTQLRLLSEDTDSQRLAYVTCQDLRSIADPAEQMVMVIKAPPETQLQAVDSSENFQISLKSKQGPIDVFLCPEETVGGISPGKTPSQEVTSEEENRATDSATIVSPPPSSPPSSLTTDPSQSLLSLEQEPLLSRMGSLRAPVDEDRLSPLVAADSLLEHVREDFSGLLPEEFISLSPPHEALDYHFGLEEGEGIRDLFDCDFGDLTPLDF
Chain of Hepatocyte nuclear factor 3-beta (Homo sapiens) (Q9Y261 whole entry, looked up): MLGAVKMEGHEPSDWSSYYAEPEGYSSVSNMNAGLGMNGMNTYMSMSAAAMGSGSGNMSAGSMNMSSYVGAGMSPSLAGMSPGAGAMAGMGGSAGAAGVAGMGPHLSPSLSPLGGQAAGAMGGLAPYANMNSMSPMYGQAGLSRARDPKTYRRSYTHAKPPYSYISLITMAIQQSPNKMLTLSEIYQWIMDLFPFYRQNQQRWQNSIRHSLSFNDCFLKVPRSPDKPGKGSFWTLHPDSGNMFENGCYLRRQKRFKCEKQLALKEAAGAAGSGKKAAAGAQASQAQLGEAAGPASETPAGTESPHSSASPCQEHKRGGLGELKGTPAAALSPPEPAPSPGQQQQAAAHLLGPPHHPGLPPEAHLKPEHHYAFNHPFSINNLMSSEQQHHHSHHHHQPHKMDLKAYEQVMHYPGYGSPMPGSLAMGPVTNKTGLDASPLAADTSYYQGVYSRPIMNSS

Regarding `NC(=O)C(F)(F)C(F)(F)C(F)(F)C(F)(F)C(N)=O`, the call in assay [1], in assay [2], in assay [3], in assay [4], in assay [5] and in assay [6] was inactive. Besides, the molecule was called inactive in assay [7], in [8], in assay [9], in assay [10], in [11] and in [12]. Further, the call in [13], in assay [14], in [15], in assay [16], in assay [17] and in [18] was inactive. The result in [19] was inactive.

Regarding `CSc1ccc(O)cc1C`, the result in [1], in assay [2], in assay [3], in assay [4], in assay [5] and in assay [6] was inactive. Further, the call in [7], in [8], in assay [9], in assay [10], in [11] and in assay [12] was inactive. Also, the molecule was classed as inactive in assay [13], in [14], in [16], in [17], in assay [18] and in assay [19]. The AC50 in [15] is 31.7 µM (active).

With `CC(C)OC(=O)COc1ccc(Cl)cc1Cl`, the molecule was classed as inactive in assay [1], in [2], in [3], in assay [4], in [5] and in assay [6]. Further, the call in assay [7], in [8], in [9], in [10], in [11] and in assay [12] was inactive. Also, the result in assay [13], in [14], in assay [15], in assay [16], in [17] and in assay [18] was inactive. In addition, the molecule was classed as inactive in assay [19].

Regarding `CC(C)(C)c1cc(CCC(=O)OCC(COC(=O)CCc2cc(C(C)(C)C)c(O)c(C(C)(C)C)c2)(COC(=O)CCc2cc(C(C)(C)C)c(O)c(C(C)(C)C)c2)COC(=O)CCc2cc(C(C)(C)C)c(O)c(C(C)(C)C)c2)cc(C(C)(C)C)c1O`, the AC50 in assay [1] was 0.173 µM (active); in [15], 7.29 µM (active). In addition, the result in [2], in [3], in assay [4], in [5], in assay [6] and in assay [7] was inactive. Moreover, the molecule was classed as inactive in [8], in assay [9], in [10], in assay [11], in assay [12] and in [13]. Further, the call in [14], in assay [16], in [17], in assay [18] and in assay [19] was inactive.

Consider `N#Cc1ccccc1O`, for which the call in assay [1], in assay [2], in assay [3], in [4], in assay [5] and in assay [7] was inactive. Moreover, the molecule was classed as inactive in [8], in [9], in [10], in assay [11], in assay [12] and in assay [13]. Besides, the molecule was called inactive in [14], in [15], in assay [16], in assay [17], in assay [18] and in [19]. The concentration at half-maximal activity (AC50) in [6] is 10.8 µM (active).
